Experimental data: PubChem BioAssay AID2216 (Broad Institute, 2009)
Among all 300,000 compounds or so, about 3,300 (1.1%) were called active. Roughly 6% stayed inconclusive and do not appear here. The full list was thinned out, with actives kept by preference. Values without a mark were called inactive.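 The calls were made as follows: active = more than half of the replicate wells show a fall in the fluorescence ratio signal beyond about 16% (limit read from the data, passing the limit was not always enough); inconclusive = exactly half of the replicate wells pass the set limit; inactive = fewer than half of replicates pass the limit.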

Tested on: Ran GTPase (GTP-bound) - importin-beta complex
Assay: disruptors of Ran-importin-beta complex formation – biochemical, FRET, CFP-Ran, YFP-importin-beta, homogeneous, primary screen (AID 2216);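 also: 0% = DMSO wells and 100% = Ran loaded with GDP instead of GTP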
Conditions: cell-free CFP-Ran/YFP-importin-beta FRET ratio; stronger effect = higher value; concentration not given here

Compound | inhibition
Brc1cnc2ccccc2c1N1CCCCC1 | -1.98%
CCOc1ccc(-n2c(O)c(/C=N/c3ccnn3Cc3ccncc3)c3ccccc3c2=O)cc1 | 0.299%
Cc1ccc(-n2ncc3c(=O)n(-c4ccc(C)c(C)c4)c(-c4ccco4)nc32)cc1 | -0.295%
CC(=O)N/C(=C\c1ccccc1)C(=O)OC(C)C(=O)N(C)c1ccccc1 (centres undefined) | 1.82%
COc1cccc(C(=O)NNC(=O)c2cccc(F)c2)c1 | -3.67%
Cc1ccc(Cn2c(=N)c(S(=O)(=O)c3ccc(C)cc3)cc3c(=O)n4ccccc4nc32)cc1 | 1.91%
COc1cc(C2C(C(=O)c3ccc(C)o3)=C(O)C(=O)N2CCc2ccccc2)ccc1O (centres undefined) | -0.99%
CN(C)c1ccc(/C=N/Nc2cc(N3CCOCC3)nc(N3CCOCC3)n2)cc1 | 25.8% (active)
CCC(c1nnc(SCC(=O)NNC(=O)c2ccccc2)n1Cc1ccccc1)N(C)C (centres undefined) | -5.06%
O=C(CCNC(=O)c1ccc(Br)cc1)NCCCc1ccccc1 | 1.56%
CCc1ccc(NC(=O)N2CCc3ccccc3C2)cc1 | -4.66%
O=S(=O)(NC1CCCCC1N1CCCCC1)c1ccc(Cl)cc1 (centres undefined) | 2.32%
Cc1cccn2c(=O)c(/C=C(\C#N)C(N)=O)c(N3CCCCCC3)nc12 | -1.31%
CCOC(=O)/C(C#N)=C/c1ccc(OCC(=O)Nc2ccccc2)c(OC)c1 | 1.23%
Cc1cc(O)ccc1NC1=CC(=O)CC(C)(C)C1 | 18.8% (active)
O=c1c(-c2ccccc2)coc2cc(O)ccc12 | -0.924%
Cc1ccc(OCC(=O)Oc2ccccc2[N+](=O)[O-])cc1 | 0.472%
CCc1ccc(C(=O)COC(=O)c2ccco2)cc1 | -1.46%
Oc1ccc(N=Cc2sc3ccccc3c2Cl)cc1 | 5.46%
Cc1ccc2nc(NC(=O)CSc3nc(=O)n(CCCN(C)C)c4c3CCC4)sc2c1 | 1.53%
Cc1ccc(N2CCN(c3ccc(C)cc3)C2c2ccccn2)cc1 | 20.1% (active)
COC(=O)C1=CN(Cc2ccc(OC)cc2)C=C(C(=O)OC)C1c1ccc(O)c(OC)c1 | 18.3% (active)
CCOc1cc2ccccc2cc1C(=O)Nc1ccccn1 | 3.29%

Compound | inhibition
CC(C)(C)c1ccc(C(=O)NCCn2c(N)c(C#N)c3nc4ccccc4nc32)cc1 | 82.8% (active)
COc1ccc(C2CC(c3cccs3)=NN2c2nc(C)c(C(C)=O)s2)cc1OC (centres undefined) | 89.5% (active)
COc1ccc(C(CNC(=O)c2cccc(S(=O)(=O)Nc3ccccc3Cl)c2)N2CCOCC2)cc1 (centres undefined) | 10.7%
CCOc1ccc(N2CC(C(=O)NCc3ccccn3)CC2=O)cc1 (centres undefined) | -1.93%
COc1ccc(N=C(C)c2sc3ccccc3c2O)cc1 | 39.4% (active)
C=CCSc1nnc2c(n1)-c1cccc3cccc-2c13 | 6.48%
O=C(c1ccc(NS(=O)(=O)c2ccc3[nH]c(=O)[nH]c3c2)cc1)N1CCCCC1 | 0.81%
COc1ccc(/C=C(\C#N)c2c[nH]c3ccccc23)cc1 | 17.3% (active)
Cc1ccc(C(=O)N2CCN(C(=O)N3CCOCC3)CC2)cc1 | -2.03%
Cc1ccc(C(=O)NCCN2CCOCC2)cc1C | -1.81%
C/C(=N/OC(=O)c1c(-c2c(F)cccc2Cl)noc1C)c1cnccn1 | -0.76%
O=C(NCC1(N2CCCCC2)CCCCC1)c1ccc(NS(=O)(=O)c2ccc(F)cc2)cc1 | -1.33%
Cc1nc(Nc2ccc3c(c2)OCCO3)c2nnn(Cc3ccccc3Cl)c2n1 | 3.56%
CN1CCN(c2cc(=O)n(-c3ccc(Cl)cc3)c(=O)[nH]2)CC1 | 31.4% (active)
CCN(CC(=O)Nc1c(F)cccc1F)C(=O)c1ccc(-c2ccccc2)cc1 | -2.68%
Fc1ccc(NC(=S)N2CCc3[nH]c4ccccc4c3C2)cc1 | 9.84%
O=C(Nc1ccc(N2CCCCC2)cc1)c1cc(S(=O)(=O)N2CCOCC2)ccc1F | -0.386%
Cc1cccc(C2c3[nH]c4ccccc4c3CCN2C(=O)c2cc(-c3cccn3C)n[nH]2)n1 (centres undefined) | 21.1% (active)
COc1ccccc1/C=C/C1=NC(=C\N(C)C)/C(=O)O1 | 37% (active)
O=C(c1ccc(F)c(S(=O)(=O)N2CCOCC2)c1)N(CCc1ccccc1)Cc1ccccc1 | 7.49%
O=C(COC(=O)c1ncc(Cl)c(Cl)c1Cl)NC1CCS(=O)(=O)C1 (centres undefined) | 1.31%
COc1ccc(-n2cnc3cc(C(=O)NC4CCCC4)ccc32)cc1 | -1.26%
COc1ccc(NC(=O)C2COc3ccccc3O2)cc1 (centres undefined) | 3.21%

Compound | inhibition
COc1ccccc1C(=O)Nc1ccccc1C(=O)Nc1ccccc1 | 3.3%
CCOC(=O)C1(Cc2cccc(OC)c2)CCN(C(C)CC(C)(C)O)CC1 (centres undefined) | 2.47%
CCCCCOc1ccc(CSC2=NCCN2)cc1[N+](=O)[O-] | -3.18%
COc1ccc(C(=O)C[n+]2ccc(C)cc2)cc1 | 6.13%
Cc1ccnc(NC(=O)c2ccco2)n1 | -1.58%
CCN1CCN(c2ccc(S(=O)(=O)N3CCCCC3)cc2NC(=O)Cc2c(Cl)cccc2Cl)CC1 | 1.25%
CCOC(=O)/C(C#N)=C/c1ccc(N2CCCCC2)cc1 | 91% (active)
N#CCN(C(=O)COC(=O)C1CC2CCCC(C1)C2=O)c1ccccc1 (centres undefined) | -5.07%
Cc1onc(C(=O)Nc2ccc3c(c2)OCO3)c1[N+](=O)[O-] | 0.97%
CCOc1ccc(NC(=O)COc2ccc(C(=O)N3CCC(C(N)=O)CC3)cc2OC)cc1 | 1.65%
COC(=O)c1ccc(C(=O)OC)c(NC(=S)N2CCCCC2)c1 | 55.3% (active)
COc1ccc(CCNc2cc(N3CCN(C(=O)c4ccccc4OC)CC3)ccc2[N+](=O)[O-])cc1OC | 3.89%
COc1cccc(NC(C)=[N+](C)CCNS(=O)(=O)c2ccc(Cl)cc2)c1 | -6.06%
COC(=O)Cc1ccc(Oc2ncc(C(F)(F)F)cc2Cl)cc1 | 106% (active)
CS(=O)(=O)c1ccc(C(=O)OCC(=O)NNC(=O)COc2ccc(Cl)cc2)cc1 | -2.55%
Cn1c(NC(=O)c2ccccc2)nc2ccccc21 | 5.33%
O=C(COC(=O)c1ncc(Cl)c(Cl)c1Cl)NNC(=O)c1ccccc1 | 7.08%
COC(=O)Cc1ccc(OCC(=O)Nc2ccc(OC(F)(F)F)cc2)cc1 | -0.217%
Cc1ccn2c(=O)nc(SCC(=O)NCc3ccc4c(c3)OCO4)nc2c1 | -2.18%
CCOc1ccc(N=Cc2c(O)n(-c3cccc(C)n3)c(=O)c3ccccc23)cc1 | 22.9% (active)
Cc1cccn2c(=O)c3cc(C#N)c(=O)n(CCCN4CCOCC4)c3nc12 | 117% (active)
CCC(=O)Nc1c(S(=O)(=O)c2ccccc2)c2nc3ccccc3nc2n1Cc1ccccc1 | 22.2% (active)
O=C1C(=O)N(CCN2CCOCC2)C(c2ccccn2)/C1=C(/O)c1ccc(Cl)cc1 (centres undefined) | 20.4% (active)

Compound | inhibition
O=C(COC(=O)c1ccccn1)NNC(=O)c1ccc([N+](=O)[O-])cc1 | 4.26%
N#CC1=C(N)OC2=C(C(=O)CCC2)C1C1CC=CCC1 (centres undefined) | -2.87%
CCC1=C(C(=O)OC)C(c2cc(OC)ccc2OC)C(C#N)=C(N)O1 (centres undefined) | -4.33%
COc1ccc(Cl)cc1NC(=O)CN(C)C(=O)c1cc(-c2cccs2)nn1-c1ccccc1 | 0.469%
NC(=O)c1cc2ccccc2o/c1=N/NC(=O)c1cccc(F)c1 | -7.02%
CCOc1ccc(-c2cc(C(=O)N/N=C/c3ccc(O)cc3)c3ccccc3n2)cc1 | 2.59%
COc1ccc(CNc2nnnn2C)cc1 | 0.267%
Cc1ccccc1OCC(=O)NNC(=O)c1ccc(-n2cncn2)c([N+](=O)[O-])c1 | 3.51%
O=C(NCC1CCCO1)c1cc2c([nH]c3ccccc32)c(-c2ccc(F)cc2)n1 (centres undefined) | -5.32%
CC(=O)c1ccc(S(=O)(=O)NC2CC(=O)N(c3ccc4c(c3)OCCO4)C2)cc1 (centres undefined) | -0.763%
CN(C)N1C(N)=C(C#N)C(c2ccc(Br)cc2)C2=C1CCCC2=O (centres undefined) | -0.393%
COC(=O)c1ccc(C(=O)OC)c(NC(=S)N2CCN(c3ccc(F)cc3)CC2)c1 | 6.98%
CCOC(=O)c1cc2ccccc2n1CC(=O)c1ccccc1 | -1.27%
COc1ccc(C2/C(=C(/O)c3ccc(OC(C)C)cc3)C(=O)C(=O)N2CCCN2CCOCC2)cc1 (centres undefined) | -1.52%
CCCCN1C(=O)CCC(C(=O)O)C1c1ccc(OC)cc1 (centres undefined) | -1.74%
O=C(NC(Cc1ccccc1)C(=O)N1CCCC(C(F)(F)F)C1)c1ccccc1 (centres undefined) | -0.899%
CCc1nnc(NS(=O)(=O)c2ccc(NC(=O)c3cccc(OC(F)(F)C(F)F)c3)cc2)s1 | -0.123%
COc1cc(C2C(C#N)=C(N)Oc3n[nH]c(-c4ccccn4)c32)cc(OC)c1OC (centres undefined) | -0.727%
O=C(CSc1n[nH]c(-c2cccs2)n1)N1CCCCC1 | -0.392%
COc1cnn(-c2ccc([N+](=O)[O-])cc2)c(=O)c1Cl | 9.19%
